Screening data deposited in PubChem by National Center for Advancing Translational Sciences (NCATS).
Shown are actives, neighbours in structure and some others; about 0.43% of the full set was active somewhere.
GAA inh: alpha-glucosidase (human) inhibition; P10253; purified human GAA, 4-MU-alpha-glucoside fluorescence; Potency, µM (titrated, usually from 76.9 µM), without a hit: top-dose activity change, negative = inhibition, usual class: inhibitors; 0.005% of 200,000 active; AID 1466;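 also: potency is read from the fitted curve at half-maximal effect; plate controls were uninhibited enzyme wells for no effect and no-enzyme background for full effect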
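Fluorogenic assay: 4 nM human alpha-glucosidase with 400 uM 4-methylumbelliferyl-alpha-D-pyranoside in 50 mM citrate/phosphate, 0.005% Tween-20, pH 5.0, 20 min at room temperature. Compounds tested up to 77 uM; AC50 from Hill fits.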
aGlu spleen mod: inhibitors or activators of human alpha-glucosidase in spleen homogenate; P10253; human spleen homogenate, 4-MU-alpha-glucoside fluorescence; Potency, µM (highest dose often 79.9 µM), for the others: at the top dose activity change, negative = inhibition, actives largely listed as inhibitors; 0.006% of 240,000 active; AID 2112;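 also: potency is read from the fitted curve at half-maximal effect; 0% = enzyme with vehicle and -100% = no enzyme basal signal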
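Compounds were titrated against alpha-glucosidase in spleen homogenate at pH 5.0, with 1 mM 4-methylumbelliferyl substrate for 40 min at 37 C. Reactions were quenched with pH 10 NaOH/glycine and fluorescence measured.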
GAA glycogen: inhibitors or activators of human alpha-glucosidase glycogen cleavage; P10253; AID 2100; 0.38% of 300,000 active; recombinant GAA, glycogen substrate, Amplex Red glucose oxidase fluorescence; Potency, µM (top dose mostly 76.4 µM), inactives show at the top dose activity change, negative = inhibition, actives largely listed as inhibitors;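 also: potency is read from the fitted curve at half-maximal effect; 0% = full enzyme reaction and -100% = no-enzyme basal signal; the screen sought inhibitors and activators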
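Recombinant human alpha-glucosidase (4 nM final) hydrolysed bovine liver glycogen (30 ug) for 40 min at 37 C in pH 5.0 citrate/phosphate with 0.01% Tween-20. Released glucose detected by glucose oxidase/Amplex Red, Ex 573/Em 610 nm. Compounds up to 77 uM; AC50 from Hill fits.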
N370S GC mod: N370S glucocerebrosidase modulation, Gaucher chaperone candidate; P04062; N370S GC spleen homogenate, 4MU-glucoside fluorescence; Potency, µM (series often up to 59.4 µM), inactives show top-dose activity change, negative = inhibition, most hits filed as inhibitors; 0.092% of 330,000 active;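 also: potency is read from the fitted curve at half-maximal effect; 0% = full enzyme activity and -100% = no enzyme basal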
GLA spleen mod: alpha-galactosidase A (human) modulation; Potency, µM (top dose mostly 80 µM), for inactives: at the highest dose activity change, negative = inhibition, most hits filed as inhibitors; P06280; 0.008% of 240,000 active; human spleen homogenate, 4MU-alpha-Gal fluorescence, 40 min; AID 2107;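 also: potency is read from the fitted curve at half-maximal effect; 0% = enzyme with vehicle and -100% = no enzyme basal signal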
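Spleen homogenate 1 ug + cpd (titration) + 4-MU-alpha-D-galactopyranoside 1 mM; 37C 40 min; 50 mM citrate/phosphate pH 5.0, 0.01% Tween-20; stop pH 10; fluorescence 365/440; AC50 via Hill.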
GLA inh pH 4.5: alpha-galactosidase A (human) inhibition, pH 4.5; purified enzyme, 4-MU-alpha-Gal fluorescence, pH 4.5; activity change, negative = inhibition, % at 105 µM; 230,000 tested, under 10 active; AID 1467;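 also: 0% = full activity with enzyme and -100% = basal without enzyme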
Target sequence (P06280 whole entry, looked up): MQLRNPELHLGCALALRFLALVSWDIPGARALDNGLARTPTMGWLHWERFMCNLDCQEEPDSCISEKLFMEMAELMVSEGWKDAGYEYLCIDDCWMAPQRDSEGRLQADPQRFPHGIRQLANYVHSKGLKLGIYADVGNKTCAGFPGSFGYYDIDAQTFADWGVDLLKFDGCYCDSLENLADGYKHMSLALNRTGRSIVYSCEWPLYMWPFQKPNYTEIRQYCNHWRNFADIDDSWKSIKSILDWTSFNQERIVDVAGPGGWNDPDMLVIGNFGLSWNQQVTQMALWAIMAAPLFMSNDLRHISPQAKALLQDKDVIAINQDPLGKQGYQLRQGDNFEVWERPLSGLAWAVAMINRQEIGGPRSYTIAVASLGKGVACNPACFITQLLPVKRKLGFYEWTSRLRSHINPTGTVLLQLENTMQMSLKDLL
Active calls of the source: *; ? = inconclusive; . = no result shown; ! = not active in a repeat; [ ] = another dose, or the depositor's remark. Calls follow the shape of the dose curve; as a rule, active = well fitted curve in the direction sought with a large enough effect; inconclusive = small, poorly fitted or top-dose-only effect, or another doubt; inactive = no such curve, though single readings can be large; an effect the other way counts as inactive or inconclusive.

SMILES	GAA inh	aGlu spleen mod	GAA glycogen	N370S GC mod	GLA spleen mod	GLA inh pH 4.5
C=CCn1c(SCC(=O)c2ccc(O)c(O)c2)nnc1-c1cccnc1	.	6.2%	?	-14.6%	-3.2%	-9.4
Cc1cc(C)n(CC(=O)NCCC2=CCCCC2)n1	.	.	2.2%	-1.5%	.	.
Nc1nc(NC(=O)c2ccccc2Cl)nn1-c1ccccc1	.	2.6%	1.6%	22.4%	-0.7%	1.0
Cc1cccc(N2CCN(C(=O)c3ccc(CS(=O)Cc4cccc(Cl)c4)o3)CC2)c1C (configuration not stated)	.	.	.	-7.7%	.	.
COc1ncc2nc(C)c(=O)n(-c3ccccc3)c2n1	.	-4.3%	.	-13.0%	-11.2%	.
COc1ccc(N(CC(=O)NCc2ccc(C)cc2)S(=O)(=O)c2ccccc2[N+](=O)[O-])c(OC)c1	-8.7%	-6.3%	12.6%	-1.7%	-0.1%	-1.8
N#Cc1cc(-c2ccccc2)oc1/N=C/c1ccccc1O	-6.3%	-6.5%	?	4.4%	1.5%	3.3
O=C(O)c1cccc(-c2ccc(/C=N/Nc3nn[nH]n3)o2)c1	-7.7%	-7.9%	1.78µM*	-1.9%	0.9%	-21.3
CCOC(=O)C(=O)NC(C)c1ccccc1 (configuration not stated)	-3.1%	.	6.9%	1.7%	-4.0%	9.1
CCOC(=O)c1c(C)[nH]c(C=Nc2ccc(OC)cc2)c1O	-3.7%	-1.8%	8.91µM*	-2.0%	-1.4%	-2.5
Cc1ccc(Nc2nc3c([nH]2)c(=O)n(C)c(=O)n3C)cc1	8.0%	-19.0%	19.8µM*	9.2%	13.5%	-4.7
CN(C)c1ccc(NC(=O)N2CCOCC2)cc1	1.8%	9.5%	12.6µM*	6.7%	8.5%	2.4
Cc1ccc(NC(=S)N/N=C/c2c(C)[nH]c3ccccc23)cc1	-11.6%	-0.3%	28.2µM*	?	6.5%	-8.6
Cc1ccc(CNc2ccc(N3CCOCC3)cc2)cc1	.	.	6.31µM*	-18.3%	.	.
CCOC(=O)Cc1csc(Nc2c(C)n(C)n(-c3ccccc3)c2=O)n1	-0.8%	-1.1%	10µM*	5.5%	1.7%	6.7
COc1ccc2c(Cl)c(C(=O)NN)sc2c1	-0.9%	-6.7%	15.7µM*	7.1%	0.2%	2.0
COCCNc1nc(-c2ccccc2CN(C)C)nc2ccccc12	.	-3.2%	.	-9.0%	-2.8%	1.7
O=C(N/N=C/c1ccc(O)c(O)c1)NC12CC3CC(CC(C3)C1)C2	.	.	10µM*	21.6%	.	.
CCN1CCS/C1=C/C=C/C1=[N+](CC)CCS1	?	?	-9.5%	7.94µM*	-19.9%	?
N#CC1(Cc2ccccc2Cl)c2ccccc2C=CN1C(=O)c1ccccc1 (configuration not stated)	-14.7%	-5.7%	2.6%	13.5%	0.7%	2.5
CCCn1c(N)[n+](CC(=O)c2ccco2)c2ccccc21	0.7%	3.4%	-9.0%	8.1%	3.0%	10.1
CCOC(=O)c1c(/N=C/c2cccc([N+](=O)[O-])c2O)sc2c1CCC2	-3.0%	0.2%	-15.0%	-8.5%	-13.8%	-5.9
O=C(c1ccc2ncsc2c1)N1CCCC(C(F)(F)F)C1 (configuration not stated)	.	.	.	-6.2%	.	.
NNC(=O)c1cc(-c2ccccc2)sc1N	.	0.6%	5.01µM*	-6.8%	7.0%	2.6
Cc1cc(SCC(=O)c2ccc(O)c(O)c2)nc2ccccc12	-1.6%	5.5%	4.43µM*	-13.4%	5.1%	5.3
SMILES	GAA inh	aGlu spleen mod	GAA glycogen	N370S GC mod	GLA spleen mod	GLA inh pH 4.5
Cc1cccc(NC(=O)c2cc(-c3c(C)cc(C)cc3O)n[nH]2)c1	.	.	3.3%	-0.5%	.	.
CCN(Cc1ccccc1)S(=O)(=O)c1ccc(C(=O)N(CCCN(C)C)c2nc3cc(C)cc(C)c3s2)cc1	.	.	.	14.1µM*	.	.
C=CC(N)CCC(=O)O (configuration not stated)	.	-8.5%	.	-0.6%	-8.0%	-4.0
Cc1cc(=O)n2c3ccccc3n(CC(O)CN3CCN(Cc4ccccc4)CC3)c2c1C#N (configuration not stated)	.	7.1%	2.4%	-1.1%	9.2%	2.8
CSc1ccc(-c2nc3cnccn3c2Nc2ccc3c(c2)OCO3)cc1	-27.7%	-4.5%	22.2µM*	-0.7%	-3.7%	-25.6
CCOc1ccc(OCC)c(S(=O)(=O)NNC(=O)c2c(C)nc3ccccn23)c1	-2.7%	-8.2%	7.7%	-0.6%	-0.2%	-7.8
CCOc1cc(/C=C/c2cc(C(F)(F)F)[nH]c(=O)n2)ccc1O	-8.6%	-4.5%	7.88µM*	-15.6%	2.7%	-9.7
Cc1ccc(O)c(-c2cc3ccccc3[nH]2)c1	?	5.9%	31.6µM*	18.8%	21.7%	?
CCn1c(SCC(=O)c2ccc(O)c(O)c2)nnc1-c1ccccc1	?	-8.5%	7.94µM*	-7.4%	-2.9%	6.9
CCn1c(SCC(=O)c2ccc(O)c(O)c2)nnc1-c1ccccc1OC	-14.6%	-14.5%	24.9µM*	-1.3%	1.5%	-0.4
COc1ccc(C(=O)NCCn2cc(SCC(=O)N3CCOCC3)c3ccccc32)cc1	3.1%	-0.2%	-4.4%	4.6%	7.8%	3.5
CC(C)/C=N/NC(=O)c1ccc(Cl)cc1	-4.7%	5.0%	14.5%	2.2%	-3.5%	2.8
CCOC(=O)C1=C(C)N=C2c3ccccc3C(=O)C2C1c1ccc(Cl)cc1 (configuration not stated)	-3.3%	-10.2%	-29.1%	-5.2%[12.8 µM]	-1.5%	0.7
CCCc1cc(=O)oc2cc(OCC(=O)NC(Cc3c[nH]c4ccc(O)cc34)C(=O)O)c(Cl)cc12 (configuration not stated)	.	.	7.94µM*	4.0%	.	.
COc1cc(C=O)cc(Br)c1OCC(N)=O	12.4%	0.5%	12.0%	6.2%	2.0%	5.7
O=C(O)CC/C(=N/Nc1ncc(C(F)(F)F)cc1Cl)C(=O)O	-3.0%	-2.2%	17.8µM*	-7.5%	2.0%	5.2
O=C(NNc1cccc(Cl)n1)c1c(Cl)cccc1Cl	8.2%	-28.6%	8.91µM*	6.6%	0.3%	8.8
O=C1CC(Nc2ccc(N3CCOCC3)cc2)C(=O)N1Cc1ccccc1 (configuration not stated)	-4.9%	-0.4%	12.6µM*	-8.3%	4.5%	-10.2
Cc1cc(C)cc(N2C(N)=NC(N)=NC2c2cccc(Cl)c2)c1 (configuration not stated)	.	.	-13.3%	-24.6%	.	.
CC(C)Cc1nnc(NC(=O)Cc2ccccc2[N+](=O)[O-])s1	2.2%	-4.0%	14.2%	?	-4.6%	3.4
Cc1ccc(S(=O)(=O)N2CCN(C(=O)N(c3ccccc3)c3ccccc3)CC2)cc1	25.1µM*	-27.0%	?	.	-16.7%	-0.5
O=C1CCCC/C1=C\Nc1ccc(O)cc1	-14.4%	-4.6%	8.84µM*	?	3.9%	4.6
